Measurements published in PubChem BioAssay AID1508600 (Functional Genomics Laboratory (NCATS/FGL), 2020).
The whole screen tested about 53,000 sequences, of which about 3,700 (7%) were called active.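 How the source made its calls: active means gene knockdowns whose robust z-score for IL-1 alpha signal is at least 2 or at most -2, so actives lie on both sides; inactive means the rest.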 This excerpt belongs to a sample that is enriched for actives.

Test: Components of the Cytosolic LPS Sensing Pathway: Gene Identification via Genome-wide siRNA Screen;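 further: robust z of the log signal after scaling to non-targeting control siRNA wells of the plate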
Conditions: RAW264.7 macrophages, IL-1a HTRF, actives lie on both sides, screened at 100 nM (by protocol), cells primed 5 h with Pam3CSK4 first
Procedure, shortened: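 RAW264.7 mouse macrophages reverse-transfected with single siRNAs (100 nM final) for 48h, primed with Pam3CSK4 for 5 hours, then transfected with LipidA for 24 hour. Supernatant IL-1a read by HTRF; values normalized to negative-control median, log-transformed robust z-scores.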
With GGCAAUUCUGAAGAAACCATT against Ogn the z-score was -2.23 (active). For CCAUGCAGCAAAUCGAGUUTT against Klk1b5, the z-score was 0.912 (inactive). With GGCCUCAGUUGGACUUGAATT against Scn10a the z-score was -0.352 (inactive). In the case of GCCAGACUGAGCUACAAAATT against Gm9732, the z-score is reported as -1.3 (inactive). With GGUUCUGGAAAGUUCUCUGTT against Sorcs2 the z-score was -0.0101 (inactive). In the case of CCUCAUCAUAUUCUCCUGATT against Olfr869, the z-score is reported as -0.848 (inactive). For GCACUUUGUAUGUCUAUCUTT against Tnfaip1, the z-score was 2.28 (active). With CGUAGAAGUUGAUGAGUCATT against Numb the z-score was -1.05 (inactive). For GGGUAAAGGAGAUUGUGAUTT against Ppfibp2, the z-score was -0.103 (inactive). In the case of GGGUUGCUACUCACAAUGUTT against Syngr2, the z-score is reported as 0.244 (inactive). For CCGAAAGAUCAGCACAUCCTT against Olfr24, the z-score was -0.184 (inactive). For GCCUAAAAAAUCUCUGUGATT against Zswim3, the z-score was -2.77 (active). With GGAUUGUUAGCAAAGAAAGTT against Aco1 the z-score was -0.0776 (inactive). For GGACGGCAAAUUUGGUUUCTT against Mmp9, the z-score was 1.28 (inactive). In the case of GGGAAAGCCAUCCUUCACUTT against Erich5, the z-score is reported as 0.288 (inactive). With GCCUAUCUACGACCUCAUCTT against Kel the z-score was -0.768 (inactive). For GGAAGAGGAAUAUUACCAGTT against Marveld3, the z-score was -2.16 (active). With GGUUAAGAUUCCAGAGCCATT against Prune1 the z-score was -0.297 (inactive). With CCUUCAACCUUCGAGAUACTT against Kcnh2 the z-score was -0.417 (inactive). For GGCAUUGGAUCUUCAUUUUTT against Slc18a1, the z-score was 2.35 (active). In the case of GCCACCGAACCUAUAAAGCTT against Scd4, the z-score is reported as 0.265 (inactive). In the case of GGACACAGCAAGGAAGAAATT against Mad2l1bp, the z-score is reported as 0.335 (inactive). In the case of GCUGUUCAAUUUGAUUACUTT against Dapp1, the z-score is reported as 1.77 (inactive). In the case of GGCUGCCUUGCUGAUUUGATT against Boc, the z-score is reported as 0.762 (inactive). For GGACAUCAUAUUCGUUUUCTT against C130026L21Rik, the z-score was 1.12 (inactive). In the case of GGAGUUUUCAGCAACAAAUTT against Fgf5, the z-score is reported as -0.829 (inactive). In the case of GGAAGAUCCUCGAUAGUCATT against Rgs7, the z-score is reported as 1.2 (inactive). For GGGCCACAGGAUCUCACUUTT against 1700009J07Rik, the z-score was -1.88 (inactive). In the case of GCCUCUGAGUUGCAUGAGUTT against Ppp2r5b, the z-score is reported as -0.736 (inactive). In the case of CCAUCGGGAUUGACUAUGGTT against Dnajc27, the z-score is reported as -0.878 (inactive).
